PrPC TRFRET = inhibitors of human cell surface prion protein PrPC; P04156; AID 720596; TR-FRET read-out; actives 0.43% (n = 370,000); inhibition, % at 13.8 µM; in the data active means inhibition above about 24%; further: 0% = median of the test wells and 100% = reference compound wells
ugtP null kill = growth inhibition of S. aureus ugtP deletion strain. AID 1259309. growth inhibition, % (concentration not given with the values). actives 0.54% (n = 330,000). S. aureus RN4220 ugtP deletion, OD600 growth, 16 h; in the data active means growth inhibition above about 68%;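 further: plate controls were untreated wells for no effect and antibiotic for full effect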
Sa RN4220 lethal = S. aureus RN4220 growth inhibition | inhibition, % (concentration not given with the values) | actives 0.33% (n = 330,000) | OD600, 16 h; in the data active means inhibition above about 85%;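 further: plate controls were untreated cells for no effect and reference antibiotic for full effect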
BJeLR viability = kills HRASV12-expressing BJeLR cells | BJeLR (HRASV12) viability, CellTiter-Glo ATP luminescence, 48 h | inhibition, % (concentration not given with the values) | actives 0.17% (n = 300,000); in the data active means inhibition above about 50%
* = called active by the depositor; . = not tested or not shown. Most compounds without a hit are left out; they make up all but 0.95% or so of the library.

SMILES | PrPC TRFRET | ugtP null kill | Sa RN4220 lethal | BJeLR viability
CCC[C@@H](CNC)NC[C@H](Cc1ccccc1)NCCCCc1ccccc1 | -8 | . | . | 5
O=S(=O)(Nc1cc(Sc2cccc3cccnc23)c(O)c2ccccc12)c1ccccc1 | 13 | . | . | 125*
CC1(C)CC(=O)C2=C(C1)N=C1c3ccccc3C(=O)C1C2c1ccc(Cl)cc1 (configuration not stated) | 2 | -6 | 1 | 2
CCCCn1c2c(c(=N)c3c1CCC3)CCC2 | 5 | . | . | .
CCc1nc(NCCC(C)C)c(C#N)c2c1CCCC2 | 3 | 88* | 1 | -4
CCCCCCCC#Cc1ccccc1C=NS(=O)c1ccc(C)cc1 (configuration not stated) | . | 99* | -2 | .
CC(C)[C@@H]1CC[C@@H](C)C[C@H]1OC(=O)C[n+]1cc(-c2ccc(Cl)cc2)n2c1CCCCC2 | 10 | 100* | 101* | 3
CC[n+]1c(/C=C/c2ccc(OC)c(OC)c2)ccc2ccccc21 | -47 | 4 | 1 | 0
O=S1(=O)CCOCC(Cc2ccccc2)N1Cc1cccc(C(F)(F)F)c1 (configuration not stated) | . | -23 | 8 | .
CC1(c2ccccc2)CC(C)(C)N2C(=O)C(=C3SC(=S)NC3=O)c3cccc1c32 (configuration not stated) | . | 100* | 100* | .
CCON=C(C)c1c(O)c(C)c(-c2ccccc2)n(-c2ccccc2)c1=O | . | 8 | 7 | .
S=C(NCCc1ccc(Cl)cc1)Nc1ccc(Cl)cc1Cl | 15 | 99* | 100* | -7
c1ccc(-c2cc3ccccc3nc2N2CCCC2)cc1 | -2 | 85* | 0 | -3
O=C(NCc1cccnc1)c1ccc(-c2cc3ccccc3oc2=O)cc1 | -40 | 3 | 0 | 66*
COc1ccc(C=CC(=O)c2ccc([N+](=O)[O-])o2)cc1OC | . | 100* | 48 | .
Cc1c(C(=O)N2CC(C)OC(C)C2)[nH]c2ccc(Br)cc12 (configuration not stated) | 28* | 1 | 6 | -1
COc1cc(C=NNc2ccc(F)cc2F)cc(OC)c1OC | . | -6 | -3 | .
CC(C)(C)c1ccc(C(=O)NN=Cc2cccc(Cl)c2)cc1 | . | -30 | -8 | .
CC(=O)OCC1=C(C(=O)O)N2C(=O)[C@@H](NC(=O)Cc3ccccc3)[C@H]2SC1 | 1 | . | . | .
O=C(NNc1ccc(O)cc1)c1ccc(Br)cc1 | 13 | 91* | 22 | -4
CCCCN(CCCC)C(=O)c1cn(CC)c2cc(N3CCN(C)CC3)c(F)cc2c1=O | -1 | 97* | 93* | -7
Cc1cccc(C(=O)ON=C(N)c2ccc(Br)cc2)c1 | . | -5 | -1 | .
C[C@@H]1O[C@@H](O[C@H]2C[C@@H](O)[C@]3(CO)[C@H]4[C@H](O)C[C@]5(C)[C@@H](C6=CC(=O)OC6)CC[C@]5(O)[C@@H]4CC[C@]3(O)C2)[C@H](O)[C@H](O)[C@H]1O | . | . | . | 80*
O=[N+]([O-])c1cccc(-c2csc(NN=Cc3cccc(O)c3)n2)c1 | . | 94* | 85 | .
CC(C)(C)c1cc(CCC(=O)NNC(=S)NC(=O)c2ccccc2)cc(C(C)(C)C)c1O | . | 89* | 64 | 10
SMILES | PrPC TRFRET | ugtP null kill | Sa RN4220 lethal | BJeLR viability
Brc1ccc2[nH]c3c(N4CCc5ccccc5C4)ncnc3c2c1 | . | 97* | 72 | 2
COc1cccc(C=NNc2nn3cnnc3c3ccccc23)c1 | . | 1 | 0 | .
COC(=O)C1=C(c2cccc(Cl)c2)CC2CCC1N2C(=O)N1CCCC1 (configuration not stated) | . | -5 | 5 | .
CC(N)=Nc1ccc([N+](=O)[O-])cc1 | -12 | 2 | 1 | 3
Cc1ccc(O)c(C(=O)CC(=O)c2ccc(C(C)(C)C)cc2)c1 | 2 | 100* | 99* | -7
O=C(Nc1nnc(C2=COCCO2)o1)c1cccc(Br)c1 | -4 | 99* | 92* | 1

Compound activity from PubChem.
